Screening results as filed in PubChem.
In the library only some 3.5% were active in any assay of this set; here they are far more common.
GPR151 ag = activators of human GPR151; activation, % at 11.2 µM; PathHunter beta-arrestin GPR151 cells, luminescence; Q8TDV0; 650,000 tested, 1% active; in the data active = activation above about 4.9%
MITF inh = inhibitors of human MITF; O75030; AlphaScreen MITF homodimerization, bead proximity signal; inhibition, % at 2.6 µM; 650,000 tested, 0.91% active; in the data active = inhibition above about 50%
Target sequence (O75030 whole entry, looked up): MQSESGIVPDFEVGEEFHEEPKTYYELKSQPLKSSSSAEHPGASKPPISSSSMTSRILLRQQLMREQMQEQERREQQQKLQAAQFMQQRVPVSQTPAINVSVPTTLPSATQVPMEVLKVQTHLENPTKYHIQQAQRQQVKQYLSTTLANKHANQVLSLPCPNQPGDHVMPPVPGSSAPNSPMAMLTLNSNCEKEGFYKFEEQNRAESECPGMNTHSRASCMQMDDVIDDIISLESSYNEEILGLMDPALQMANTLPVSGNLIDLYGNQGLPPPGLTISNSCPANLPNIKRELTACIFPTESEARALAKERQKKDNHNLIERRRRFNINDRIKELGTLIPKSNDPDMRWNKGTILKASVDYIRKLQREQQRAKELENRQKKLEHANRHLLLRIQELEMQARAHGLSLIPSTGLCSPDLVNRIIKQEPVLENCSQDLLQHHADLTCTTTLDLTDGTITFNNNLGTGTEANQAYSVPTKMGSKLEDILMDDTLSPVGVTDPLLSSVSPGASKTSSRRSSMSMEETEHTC
FBW7 act = human FBW7 E3 ligase activation, primary screen | Q969H0 | AlphaScreen FBW7–phospho-cyclin E peptide binding, activator screen | normalized activity (activation), % at 26.1 µM | 650,000 tested, 0.13% active; in the data active = normalized activity above about 1.9%;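 note: purified mutant Fbw7 with reduced substrate affinity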
TEAD-YAP inh = TEAD-YAP interaction inhibition; AID 1259422; 640,000 tested, 1.4% active; inhibition, % at 9.12 µM; HEK-TIYL cells, TEAD-Gal4/YAP UAS-luciferase luminescence; in the data active = inhibition above about 32%
MITF confirm = confirmation of human MITF inhibitors; shares compounds with MITF inh; AlphaScreen MITF homodimerization, biotin/His-MITF beads; inhibition, % at 2.6 µM; 4,700 tested, 16% active; AID 1259372;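 active = inhibition above a cutoff derived from the DMSO control wells, cut at about 28% in these data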;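 note: inhibitors lower the bead chemiluminescence by keeping MITF from dimerizing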
AlphaScreen DR = optically interferes with AlphaScreen signal in dose response; IC50, µM; AlphaScreen optical interference counterscreen, cell-free; shares compounds with MITF inh; 480 tested, 6% active; call rule not given here
AS interf ctr = AlphaScreen optical interference, counter-screen; shares compounds with MITF inh; LysRS AlphaScreen counterscreen, signal interference, triplicate; inhibition, % at 2.6 µM; 4,700 tested, 7.6% active;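 active = inhibition above a cutoff derived from the DMSO control wells, cut at about 30% in these data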
Each line names hits and unclear results; the compound was inactive in the other large screens (follow-up assays come after a bar, where shown).

C=CCOc1ccccc1CNC1CCN(Cc2ccccc2)CC1	MITF inh 53 | MITF confirm inactive | AS interf ctr inactive
Cc1ccc(NC(=O)c2cc(-c3ccco3)on2)cc1C	none
Cc1cnc(CNc2cc(-c3cccnc3)nc(-c3cccnc3)n2)nc1	MITF inh 78 | MITF confirm inactive | AS interf ctr inactive
N#C/C(=C(/O)c1cc(=O)c2ccccc2o1)c1nc2ccccc2s1	none
CCC(C)C(=O)NCc1nnc2n1CCN(C/C=C/c1ccco1)CC2 (centres undefined)	MITF inh 59.6 | MITF confirm 77.2 | AlphaScreen DR inactive | AS interf ctr inactive
CCOC(=O)C(=O)Nc1sc(C(=O)N2CCOCC2)c(C)c1C#N	MITF inh 71 | MITF confirm inactive | AS interf ctr inactive
O=C(COc1ccccc1N1C(=O)c2ccccc2C1=O)c1ccc(F)cc1	MITF inh 60.2 | MITF confirm inactive | AS interf ctr inactive
Cc1nnc(SCc2nc(N)nc(N3CCOCC3)n2)s1	none
O=C(O)c1cccc(N2C(=O)CC(Nc3ccc(N4CCOCC4)cc3)C2=O)c1 (centres undefined)	MITF inh 70.4 | MITF confirm 68.6 | AlphaScreen DR inactive | AS interf ctr inactive
CC(NC(=O)CN1CCC(=O)CC1)c1ccc(-c2ccccc2)cc1 (centres undefined)	none
COc1ccc(OC)c(CN2CCCC(C(=O)N3CCCCC3)C2)c1 (centres undefined)	MITF inh 77.9 | MITF confirm inactive | AS interf ctr inactive
COc1cc(CN2CCN(S(=O)(=O)c3ccc(F)cc3)CC2)cc(OC)c1OC	MITF inh 51.5 | MITF confirm inactive | AS interf ctr inactive
CCOC(=O)c1sc2ncn(Cc3ccc(Cl)cc3)c(=O)c2c1C	none
C=CCN(c1ccccc1)S(=O)(=O)c1ccc(F)c(C(=O)Nc2ccc(F)c(Cl)c2)c1	none
O=c1[nH]cc(N=Cc2ccc([N+](=O)[O-])o2)c(=O)[nH]1	MITF inh 85 | MITF confirm 64 | AlphaScreen DR inactive | AS interf ctr inactive
COc1ccc(/C(C)=N/Nc2ccc([N+](=O)[O-])cc2S(=O)(=O)N2CCOCC2)cc1	none
O=C(Nc1ccc(I)cc1)Nc1ccc([N+](=O)[O-])cc1	none
CCN(CC)C(=O)c1cccc(N2C(=O)c3ccccc3C2=O)c1	none
COc1ccc(-c2ncn(-c3ccc(Nc4ncc5ccc(-c6cnn(C)c6)cc5n4)cc3)n2)cn1	MITF inh 54.7 | MITF confirm inactive | AS interf ctr inactive
O=C(Oc1ccc([N+](=O)[O-])c2cccnc12)c1ccc(F)cc1	MITF inh 60.2 | MITF confirm 66.4 | AS interf ctr 100.1
COc1cccc(OC)c1OCCCN1CC(C)OC(C)C1 (centres undefined)	MITF inh 62 | MITF confirm inactive | AS interf ctr inactive
O=C(Nc1ccc(N2CCOCC2)cc1)NC1CCCCC1	MITF inh 72 | MITF confirm inactive | AS interf ctr inactive
CCCCn1c(SCc2ccc([N+](=O)[O-])cc2)nc2ccsc2c1=O	MITF inh 86 | MITF confirm inactive | AS interf ctr inactive
COc1ccc(C(=O)O/N=C(\N)c2ccccn2)cc1OC	none
COc1ccc(OC)c(CN2CCN(Cc3ccc(Br)cc3)CC2)c1	MITF inh 76.6 | MITF confirm inactive | AS interf ctr inactive
O=C(CNCc1cccnc1)Nc1ccc(OC(F)(F)F)cc1	none
N#Cc1cc(-c2nc(Nc3ccc(N4CCOCC4)cc3)ncc2F)cc(N2CCOCC2)c1	none
COc1cccc(NC(=O)c2cc([N+](=O)[O-])ccc2Cl)c1	none
O=C1CCCN1CCCNc1nc(N2CCN(c3ccccn3)CC2)nc2c1ncn2CCN1CCCC1=O	none
O=C1COc2cc(S(=O)(=O)N3CCC(Cc4ccccc4)CC3)ccc2N1	none
COc1cc(NC(=O)c2cccc(-n3cc(NC(=O)Cc4ccc(F)c(F)c4)cn3)c2)ccc1N1CCOCC1	none
CCN1/C(=c2/s/c(=C3/C(=O)NN=C3C)n(CC)c2=O)Sc2ccc(OC)cc21	none
Nc1nc(SCc2ccccn2)nn1Cc1ccccc1F	none
Fc1ccc(CN2CCN(Cc3ccco3)CC2)cc1	MITF inh 70 | MITF confirm inactive | AS interf ctr inactive
CCN(CC)S(=O)(=O)c1ccc(Cl)c(C(=O)Oc2cccc(NC(=O)c3ccccc3Cl)c2)c1	none
CC(=O)C(Cc1ccccc1)NC(=O)CN1CCN(C/C=C/c2ccccc2)CC1 (centres undefined)	MITF inh 62.1 | MITF confirm inactive | AS interf ctr inactive
CC(=O)Nc1cccc(NC(=O)CSc2ccc(-c3ccccn3)nn2)c1	MITF inh 84 | MITF confirm 79 | AS interf ctr 100
Cc1[nH]n(-c2ncc(C(=O)O)c(=O)[nH]2)c(=O)c1Cc1ccccc1	MITF inh 83 | MITF confirm 64 | AS interf ctr 95
Cc1ccc(-n2ncc(C#N)c2/N=C/N2CCN(C)CC2)cc1	MITF inh 56 | MITF confirm inactive | AS interf ctr inactive
COc1ccc(CN2CCN(C(=O)c3cccc(Cl)c3)CC2)c(OC)c1	MITF inh 54 | MITF confirm inactive | AS interf ctr inactive
C=CCNC(=O)c1cc(-c2ccc3c(c2)OCO3)on1	none
O=C(OCN1C(=O)c2ccccc2C1=O)c1cc2c(s1)CCC2	MITF inh 74.3 | MITF confirm 77.2 | AlphaScreen DR inactive | AS interf ctr inactive
CCN1CCN(c2cc(C)c3ccc(OC)cc3n2)CC1	MITF inh 64 | MITF confirm inactive | AS interf ctr inactive
COc1ccc(OC)c(CN2CCC(C(=O)NC(C)c3ccccc3)CC2)c1 (centres undefined)	MITF inh 52 | MITF confirm inactive | AS interf ctr inactive
CCN(CC(=O)Nc1ccccc1C(F)(F)F)CC(=O)NC1CCCc2ccccc21 (centres undefined)	MITF inh 81 | MITF confirm inactive | AS interf ctr inactive
O=C(Nc1cccc(Cl)c1)c1cc(-c2cccs2)on1	none
CCCC(c1nnnn1Cc1cccs1)N1CCN(c2ccc([N+](=O)[O-])cc2)CC1 (centres undefined)	none
O=C(c1ccc([N+](=O)[O-])cc1[N+](=O)[O-])N1CCN(c2cccc(Cl)c2)CC1	none
Cc1ccc(C)c(NNC(=O)C(=O)NNc2cc(C)ccc2C)c1	MITF inh 51 | MITF confirm inactive | AS interf ctr inactive
CCC(C)c1ccccc1OCCCN1CCOCC1 (centres undefined)	MITF inh 61.4 | MITF confirm inactive | AS interf ctr inactive
COc1cc(CN2CCN(Cc3ccc(Br)cc3)CC2)cc(OC)c1OC	MITF inh 81 | MITF confirm inactive | AS interf ctr inactive
O=C(CN1C(=O)NC2(CCCCC2)C1=O)c1ccc(Cl)cc1	none
CCOc1ccccc1NC(=O)C(C)Oc1ccccc1 (centres undefined)	none
COc1ccc(C(=O)CCN2CCCC2)cc1	none
CCCCN(C)C1CCN(C(=S)Nc2ccc(OC)cc2)CC1	none
